# Data from PubChem BioAssay AID720690 (Broad Institute, 2013).
# Results with a measured potency or affinity are listed apart. A number with no mark means an inactive call.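 The calls were made as follows: active = every repeat run showing a signal drop whose fitted half-maximal concentration is at most twice the top tested concentration; inconclusive = repeat runs disagree, or flat partial drop, or poor fit; inactive = the rest.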
# Assay: general mammalian cell viability loss – activator set, cherry-pick, cytotoxicity control for miR-122 modulator project, dose response (AID 720690);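 also: 0% = neutral control wells and -100% = MG132 cytotoxic control wells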
# Conditions: HEK293T viability, CellTiter-Glo luminescence, 48 h; series mostly up to 26 µM; activity change, negative = cytotoxicity: at the top concentration
row,Structure (SMILES),"activity change, negative = cytotoxicity"
1,COC(=O)C[C@H]1CC[C@@H]2[C@@H](COc3ccc(NC(=O)c4cnccn4)cc3C(=O)N2C)O1,10.9%
2,C[C@@H]1CN([C@H](C)CO)S(=O)(=O)c2ccc(C3=CCCCC3)cc2O[C@@H]1CN(C)C(=O)Nc1ccc2c(c1)OCO2,-32.2%
3,O=c1c2cc(N3CCOCC3)ccc2[nH]c(=S)n1CCCN1CCCC1,30.1%
4,C/C=C/c1ccc([C@@H]2[C@@H](CNC(=O)c3ccncc3)N(C(=O)CC)[C@H]2CO)cc1,-12.1%
5,CCC(=O)NC[C@H]1[C@H](c2ccc(C3=CCCC3)cc2)[C@H](CO)N1C(C)=O,-5.92%
6,C/C=C/c1ccc([C@H]2[C@@H](CO)N(C(=O)C3CC3)[C@H]2CN(C)C(=O)CC2CC2)cc1,-21.8%
7,CN1C(=O)c2cc(NC(=O)c3cccs3)ccc2OC[C@@H]2O[C@@H](CC(=O)O)CC[C@H]21,-1.12% [at 23.5 µM]
8,O=C(Nc1ncc(Cc2cccc(C(F)(F)F)c2)s1)c1ccc(-c2cccc([N+](=O)[O-])c2)o1,-18.3%
9,Cc1ccc(-c2ccc3c(c2)O[C@H](CN(C)Cc2cncnc2)[C@H](C)CN([C@@H](C)CO)S3(=O)=O)cc1,-21.3%
10,O=C(C1CC1)N1C[C@H]2[C@@H](c3ccccc31)[C@H](CO)N2C(=O)c1ccccc1F,0.81% [at 23.5 µM]
11,CCCNC(=O)N1[C@H](CNC(C)=O)[C@H](c2ccc(C3=CCCC3)cc2)[C@@H]1CO,0.113%
12,CNC(=O)C[C@H]1CC[C@@H]2[C@H](COc3ccc(NC(=O)c4cccc(OC)c4)cc3C(=O)N2C)O1,-2.16% [at 23.5 µM]
13,Cc1noc(C)c1NC(=O)Nc1ccc2c(c1)C(=O)N(C)[C@@H]1CC[C@H](CC(=O)N[C@H]3CCN(Cc4ccccc4)C3)O[C@H]1CO2,11%
14,CC(=O)Nc1ccc2c(c1)C(=O)N(C)[C@@H]1CC[C@H](CC(=O)NC3CCCCC3)O[C@H]1CO2,0.802% [at 23.5 µM]
15,COCC(=O)N(C[C@H]1[C@H](c2ccccc2)[C@H](CO)N1C(=O)NC(C)C)C(C)C,-14.9% [at 23.5 µM]
16,C/C=C/c1ccc([C@@H]2[C@@H](CO)N(C(C)=O)[C@@H]2CN(CC)C(=O)CN(C)C)cc1,-3.94%
17,CC(C)CC#Cc1ccc2c(c1)O[C@H](CN(C)C(=O)c1cnccn1)[C@H](C)CN([C@H](C)CO)S2(=O)=O,-0.258%

row,Structure (SMILES),"activity change, negative = cytotoxicity"
1,O=C(COc1ccccc1F)N1CCc2ccccc2C1,0.158%
2,CCCNC(=O)C[C@@H]1CC[C@@H]2[C@@H](COc3ccc(NS(=O)(=O)c4ccccc4C)cc3C(=O)N2C)O1,-3.61%
3,CCCC(=O)Nc1ccc2c(c1)C(=O)N(C)[C@@H]1CC[C@H](CC(=O)NCC(F)(F)F)O[C@H]1CO2,5.51%
4,COC(=O)C[C@H]1CC[C@H]2[C@H](COc3ccc(NS(=O)(=O)c4ccc(F)cc4)cc3C(=O)N2C)O1,-2.24%
5,CCC(=O)N1[C@H](CN(C)C(C)=O)[C@H](c2ccc(-c3cccnc3)cc2)[C@@H]1CO,-3.45%
6,COCC(=O)Nc1ccc2c(c1)C(=O)N(C)[C@@H]1CC[C@H](CC(=O)NCCCN(C)C)O[C@H]1CO2,-12.7%
7,CCNC(=O)CCC(=O)Nc1cc(Cl)ccc1C,-23.3%
8,C[C@@H]1CN([C@@H](C)CO)S(=O)(=O)c2ccc(C3=CCCCC3)cc2O[C@@H]1CN(C)C(=O)Nc1ccc2c(c1)OCO2,-10.2%
9,O=C(Nc1ccccc1)N1C[C@@H]2[C@H](c3ccccc31)[C@H](CO)N2C(=O)c1ccncc1,-15.6% [at 23.5 µM]
10,CCNC(=O)Nc1ccc2c(c1)C(=O)N(C)[C@H]1CC[C@H](CC(=O)Nc3cccc(F)c3)O[C@@H]1CO2,-2.47%
11,COCCNC(=O)C[C@H]1CC[C@@H]2[C@@H](COc3ccc(NS(=O)(=O)c4ccc(Cl)cc4)cc3C(=O)N2C)O1,-14.5%
12,CCC(=O)N1[C@H](CN(CC)C(=O)c2ccccc2)[C@@H](c2ccccc2)[C@@H]1CO,-9.62%
13,CCC(=O)N(C)C[C@@H]1[C@H](c2ccc(-c3ccccc3F)cc2)[C@H](CO)N1C(C)=O,-4.35%
14,CC(C)C#Cc1ccc2c(c1)O[C@H](CN(C)C(=O)c1ccncc1)[C@H](C)CN([C@H](C)CO)S2(=O)=O,1.9%
15,O=C(Nc1ccccc1F)N1C[C@H]2[C@@H](c3ccccc31)[C@@H](CO)N2C(=O)C1CC1,-1.84%
16,CC(C)C(=O)Nc1ccc2c(c1)C(=O)N(C)[C@@H]1CC[C@@H](CC(=O)NCC3CC3)O[C@H]1CO2,-13.5%
17,C[C@@H]1CN([C@@H](C)CO)S(=O)(=O)c2ccc(-c3ccccc3)cc2O[C@@H]1CN(C)C(=O)c1ccc2c(c1)OCO2,-29.4%
